Assay outcomes: PubChem BioAssay, National Center for Advancing Translational Sciences (NCATS)
Sampled rows, rich in hits. Any-hit rate of the full collection: about 10%.
SARS PLP yeast: qHTS of Yeast-based Assay for SARS-CoV PLP; S. cerevisiae expressing SARS-CoV PLpro, growth rescue; AID 485353, 2010; Potency, µM (top dose mostly 32.9 µM), without a hit: top-dose activity, positive = growth rescue, most hits filed as activators; actives 0.19% (n = 330,000); also: 0% is about no effect; nearly all actives have a fitted effect of over 55% in size
Pf growth 96h: Primary qHTS for delayed death inhibitors of the malarial parasite plastid, 96 hour incubation; Potency, µM (top dose mostly 28.7 µM), for inactives: top-dose activity change, negative = inhibition, hits mostly inhibitors; AID 504834, 2011; actives 6.9% (n = 320,000); P. falciparum luciferase reporter growth, 96 h; active = well fitted inhibition curve with a large enough effect; inconclusive = small, poorly fitted or top-dose-only effect, or another doubt; inactive = no such curve, though single readings can be large or run the other way; also: % is scaled to controls: 0 for no effect and ±100 for the full control effect
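P. falciparum expressing integrated firefly luciferase grown in erythrocytes (2% hematocrit, 0.05% parasitemia final) with compounds for 96 hours at 37 C, 5% CO2. Growth inhibition read as loss of luminescence after adding luciferase detection reagent.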
NS1 function inh: qHTS Assay for Inhibitors of Influenza NS1 Protein Function | Potency, µM (doses to about 46.1 µM), inactives show at the highest dose activity, positive = more growth | actives 0.4% (n = 270,000) | AID 2326, 2010; also: actives are rising curves; nearly all actives have a fitted effect of over 50% in size
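OD600 was taken as the measure of yeast growth restored by compound in an NS1-expressing S. cerevisiae strain. Cells had been washed out of glucose medium and diluted 1:100 into galactose -URA medium, pH 6.0.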
Pf growth 48h: Primary qHTS for delayed death inhibitors of the malarial parasite plastid, 48 hour incubation | P. falciparum luciferase growth in erythrocytes, 48 h | Potency, µM (top dose mostly 28.7 µM), inactives show at the top dose activity change, negative = inhibition, actives largely listed as inhibitors | actives 5.9% (n = 310,000) | AID 504832, 2011; active = well fitted inhibition curve with a large enough effect; inconclusive = small, poorly fitted or top-dose-only effect, or another doubt; inactive = no such curve, though single readings can be large or run the other way; also: % is scaled to controls: 0 for no effect and ±100 for the full control effect
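Cell-based growth assay: transgenic P. falciparum expressing firefly luciferase, cultured in red cells within RPMI 1640 containing 0.5% w/v Albumax, 24 mM bicarbonate and gentamycin. A drop in luciferase activity indicates inhibition.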
Numbers without * were called inactive. Unless noted, calls follow the shape of the full dose curve. Potency is read from the fitted curve at half-maximal effect.

Results for O=C(NC(Cc1ccccc1)c1nc2ccccc2[nH]1)C1CC(=O)N(c2ccc3c(c2)OCCO3)C1 (stereo not drawn) ?
SARS PLP yeast: -4%; Pf growth 96h: 2.9µM*; NS1 function inh: -10%; Pf growth 48h: 0%

What do the screens show for `CC1CCCCN1C(=O)c1ccccc1NC(=O)c1ccco1` (stereo not drawn)?
SARS PLP yeast: -3%; Pf growth 96h: 10µM*; NS1 function inh: -3%; Pf growth 48h: 4%

Results for CCOc1ccccc1N(C)C(=O)c1ccc2c(=O)n3c(nc2c1)CCCCC3 ?
SARS PLP yeast: 29%; Pf growth 96h: 1.5µM*; NS1 function inh: -15%; Pf growth 48h: inconclusive

Results for COc1ccc(NC2c3ccccc3C(=O)N2c2ccccn2)cc1Cl (stereo not drawn) ?
SARS PLP yeast: 25%; Pf growth 96h: 8.3µM*; NS1 function inh: 1%

What do the screens show for `CCn1c(=O)c2sccc2n(Cc2cc(C(=O)OC)ccc2OC)c1=O`?
SARS PLP yeast: 1%; Pf growth 96h: -2%; NS1 function inh: 11%; Pf growth 48h: 0%

What do the screens show for `COC(=O)C1=C(c2ccc(F)cc2OCc2ccccc2)C[C@@H]2CC[C@H]1N2C(=O)NCc1ccccc1OC`?
SARS PLP yeast: 0%; Pf growth 96h: inconclusive; Pf growth 48h: 6.6µM*

How did CCOc1ccc(C(=O)Nc2cccc3ncccc23)cc1Cl do in these assays?
SARS PLP yeast: 0%; Pf growth 96h: inconclusive; NS1 function inh: 1%; Pf growth 48h: -4%

How did CCCCn1c(NS(=O)(=O)c2ccccc2)c(C(=O)OCC)c2nc3ccccc3nc21 do in these assays?
SARS PLP yeast: -34%; Pf growth 96h: inconclusive; NS1 function inh: -28%; Pf growth 48h: 1.7µM*

Results for CC(CN1CCCCC1)OC(=O)c1ccco1 (stereo not drawn) ?
SARS PLP yeast: 0%; Pf growth 96h: inconclusive; NS1 function inh: 6%; Pf growth 48h: 15%

How did Cc1nnc(NN2CCOCC2)[nH]c1=O do in these assays?
SARS PLP yeast: -2%; Pf growth 96h: -71%; Pf growth 48h: 13%

Results for COc1cc2c(cc1OC)CN(C(=S)Nc1ccc(C)cc1C)CC2 ?
SARS PLP yeast: -59%; Pf growth 96h: 65%; NS1 function inh: -5%; Pf growth 48h: 16%

Results for CN(CC(=O)Nc1cccc(F)c1)C(=O)c1cc(S(=O)(=O)N2CCN(c3ccccc3)CC2)ccc1Cl ?
SARS PLP yeast: -9%; Pf growth 96h: inconclusive; Pf growth 48h: inconclusive

How did Cc1ccc(O)c(C(CC(=O)N2CCCC2)c2ccccc2)c1 (stereo not drawn) do in these assays?
SARS PLP yeast: 28%; Pf growth 96h: 0.37µM*; NS1 function inh: -5%; Pf growth 48h: -1%

What do the screens show for `COc1ccc(-c2cc(=O)oc3c(C)c(OC(C)C(=O)Nc4ccc(CN5CCOCC5)cc4)ccc23)cc1` (stereo not drawn)?
SARS PLP yeast: -4%; Pf growth 96h: 3.7µM*; NS1 function inh: 5%; Pf growth 48h: 7.4µM*

Results for CCCN(CCC)C(=O)Cn1c(=O)n(CCCCC(=O)NCc2ccco2)c(=O)c2ccccc21 ?
SARS PLP yeast: 5%; Pf growth 96h: 12µM*; NS1 function inh: -6%

How did COc1ccc(N2CCCn3c2nc2c3c(=O)n(Cc3ccc(C)cc3)c(=O)n2C)c(OC)c1 do in these assays?
SARS PLP yeast: -1%; Pf growth 96h: 0%; Pf growth 48h: 9.3µM*

What do the screens show for `O=C(c1ccccc1)c1cc2ccc(O)cc2oc1=O`?
SARS PLP yeast: -19%; Pf growth 96h: 0.17µM*; NS1 function inh: -2%; Pf growth 48h: 47%

What do the screens show for `CSc1nc(NCC(C)C)c2c3c(sc2n1)CN(C)CC3`?
SARS PLP yeast: 0%; Pf growth 96h: 3.3µM*; NS1 function inh: 4%; Pf growth 48h: inconclusive

What do the screens show for `COc1cccc2c1C(=N)c1c(O)c3c(c(O)c1C2=O)C[C@](O)(C(C)=O)C[C@@H]3O[C@H]1C[C@H](N)[C@@H](O)[C@H](C)O1`?
NS1 function inh: 3%

Results for CCC(C(=O)NCc1ccc(C)cc1)c1ccccc1 (stereo not drawn) ?
SARS PLP yeast: 4%; Pf growth 96h: 15µM*; NS1 function inh: -17%; Pf growth 48h: -22%

Results for O=C(O)CCC(=O)Nc1nnc(C(F)(F)F)s1 ?
SARS PLP yeast: 12%; Pf growth 96h: 18%; NS1 function inh: 3%; Pf growth 48h: 5%

What do the screens show for `O=C(Cn1cccn1)N1CCCC(N2CCN(c3ccccc3F)CC2)C1` (stereo not drawn)?
SARS PLP yeast: 4%; Pf growth 96h: 3.7µM*; NS1 function inh: 4%; Pf growth 48h: 27%
